Most compounds without a hit are left out; they make up all but 12% or so of the library.
JMJD2A Tudor: JMJD2A Tudor domain (human) inhibition | Potency, µM (highest dose often 114 µM), for inactives: at the top dose activity change, negative = inhibition, most hits filed as inhibitors | AlphaScreen JMJD2A-Tudor / H3K4me3 peptide binding | 390,000 compounds, 4.4% hits | O75164; further: on the % scale 0 is the no-effect control and ±100 the full control effect; nearly all actives have a fitted effect of over 50% in size
Sfp PPTase inh: blocks B. subtilis Sfp PPTase activity; Biochemical Sfp PPTase activity, qHTS; 310,000 compounds, 3.5% hits; Potency, µM, for inactives: largest response in the series, negative = inhibition, usual class: inhibitors; AID 1490;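 further: the enzyme is Sfp with the accession as filed and its product quenches rhodamine fluorescence; 0% = enzyme reaction without inhibitor and -100% = no enzyme wells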
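With Hepes-Na pH 7.6 buffer containing 10 mM MgCl2, Sfp (15 nM) modified BHQ-2-YbbR (12.5 uM) using rhodamine-CoA (5 uM). Two reads 30 minutes apart at 525/598 nm yielded each well's rate.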
G9a inh: G9a (human) methyltransferase inhibition; AID 504332; G9a H3K9 monomethylation, AlphaScreen, 2 h; 350,000 compounds, 8.8% hits; Q96KQ7; Potency, µM (highest dose often 102 µM), for the others: at the highest dose activity, negative = inhibition, hits mostly inhibitors; further: on the % scale 0 is the no-effect control and ±100 the full control effect; nearly all actives have a fitted effect of over 75% in size
Target sequence (Q96KQ7 913-1193 limits assumed): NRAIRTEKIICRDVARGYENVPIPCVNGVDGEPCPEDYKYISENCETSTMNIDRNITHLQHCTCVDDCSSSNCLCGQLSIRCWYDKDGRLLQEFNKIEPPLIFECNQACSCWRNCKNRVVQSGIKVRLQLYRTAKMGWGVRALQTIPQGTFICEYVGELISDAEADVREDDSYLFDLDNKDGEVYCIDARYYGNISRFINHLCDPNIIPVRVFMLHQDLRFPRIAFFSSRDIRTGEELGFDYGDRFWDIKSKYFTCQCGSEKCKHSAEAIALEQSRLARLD
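Compounds were preincubated with 20 nM G9a for 15 min, after which biotinylated H3K9 peptide (500 nM) and SAM (20 uM) started a 2 h room-temperature reaction. Monomethylated product was quantified by antibody-based AlphaScreen chemiluminescence.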
HP1b chromo inh: inhibitors of HP1-beta chromodomain binding to methylated histone tails | AlphaScreen HP1-beta / biotin-H3K9me3 peptide binding | P83916 | 390,000 compounds, 0.56% hits | Potency, µM (series often up to 114 µM), for the others: at the top dose activity change, negative = inhibition, actives largely listed as inhibitors; further: nearly all actives have a fitted effect of over 70% in size
Target sequence (P83916 whole entry, looked up): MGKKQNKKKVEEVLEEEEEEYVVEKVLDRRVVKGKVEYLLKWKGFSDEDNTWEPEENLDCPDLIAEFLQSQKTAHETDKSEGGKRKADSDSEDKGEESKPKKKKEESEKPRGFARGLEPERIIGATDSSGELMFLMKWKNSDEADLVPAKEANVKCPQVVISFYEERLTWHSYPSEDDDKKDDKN
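AlphaScreen: HP1-beta (50 nM) preformed 30 min with biotin-H3(1-18)K9me3 peptide (50 nM) in PBS pH 7.4, 0.01% Tween-20. Compound added for 30 min at RT, then streptavidin donor/nickel chelate acceptor beads (10 ug/mL) for 30 min.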
BAZ2B inh: BAZ2B (human) inhibition. Potency, µM (top dose mostly 114 µM), without a hit: at the top dose activity change, negative = inhibition, hits mostly inhibitors. AlphaScreen BAZ2B-H3K14Ac peptide displacement. 360,000 compounds, 4.4% hits. Q9UIF8. AID 504333; further: on the % scale 0 is the no-effect control and ±100 the full control effect; nearly all actives have a fitted effect of over 60% in size
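BAZ2B (50 nM) with biotin-H3(5-23)K14Ac peptide (50 nM) in PBS pH 7.4, 0.01% Tween-20, preformed 30 min, then compound 30 min at room temperature; top concentration 110uM. AlphaScreen streptavidin donor/nickel chelate acceptor beads (10 ug/mL final), 20 min dark, signal read.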
L3MBTL1 inh: blocks human L3MBTL1; Q9Y468; AlphaScreen L3MBTL1–H3K9me1 peptide binding; Potency, µM (top dose mostly 57.1 µM), for the others: at the top dose activity, negative = inhibition, actives largely listed as inhibitors; 230,000 compounds, 0.66% hits; AID 485360; further: on the % scale 0 is the no-effect control and ±100 the full control effect; nearly all actives have a fitted effect of over 60% in size
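AlphaScreen proximity signal between nickel-chelate acceptor and streptavidin donor beads (final 10 ug/mL) reports binding of 50 nM L3MBTL1 to 75 nM biotin-H3 K9me1 peptide; complex incubated with compounds 30 min at room temperature; cefsulodin titration as control.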
An asterisk follows results filed as active; [ ] = remark or other dose. The call rests on the fitted dose curve; in most records, active means well fitted curve in the direction sought with a large enough effect; inconclusive means small, poorly fitted or top-dose-only effect, or another doubt; inactive means no such curve, though single readings can be large; an effect the other way counts as inactive or inconclusive. Potency means the concentration at half of the fitted maximal effect.

`Cc1ccc(NC(=O)Cc2c[nH]c3ccccc23)cc1S(=O)(=O)N1CCCCCC1` gave JMJD2A Tudor -19%, Sfp PPTase inh 3%, G9a inh 25µM*, HP1b chromo inh 28%, BAZ2B inh -39% and L3MBTL1 inh 0%.
Screening Cc1ccc2nc(-c3cccc(NC(=O)CSc4ccc(Cl)cc4)c3)oc2c1 returned JMJD2A Tudor -8%, G9a inh 15%[59 µM], HP1b chromo inh 33% and BAZ2B inh -2%.
O=c1/c(=C\c2ccc(O)cc2)sc2n1C(c1ccccc1)C(c1ccccc1)=NN=2 (stereo unspecified) was read as JMJD2A Tudor -30%, Sfp PPTase inh 50µM*, G9a inh 45µM*, HP1b chromo inh -6%, BAZ2B inh -31%[57.1 µM] and L3MBTL1 inh inconclusive.
C#C[C@]1(O)CC[C@H]2[C@@H]3CCC4=CC(=O)CC[C@@H]4[C@H]3CC[C@@]21C was read as JMJD2A Tudor -12% and HP1b chromo inh 9%.
`Cc1onc(-c2ccccc2Cl)c1C(=O)NCCn1c(C)cc2ccccc21` gave JMJD2A Tudor -24%, Sfp PPTase inh 8%, G9a inh 50µM*, HP1b chromo inh 16%, BAZ2B inh -9% and L3MBTL1 inh -12%.
CC(Oc1ccc(Br)cc1)C(=O)N(C)CC(=O)Nc1ccc(N2CCOCC2)cc1 (stereo unspecified) was read as JMJD2A Tudor -31%, G9a inh 50µM*, HP1b chromo inh 20%, BAZ2B inh -10% and L3MBTL1 inh -6%.
`O=c1[nH]cc(N=Cc2cc([N+](=O)[O-])ccc2O)c(=O)[nH]1` gave Sfp PPTase inh -3%, BAZ2B inh -2% and L3MBTL1 inh -2%.
Screening Cc1cc(NC(=O)CSc2nnc(-c3ccco3)n2C)no1 returned JMJD2A Tudor -18%, G9a inh 21%[12.7 µM], HP1b chromo inh 30%, BAZ2B inh 8% and L3MBTL1 inh 1%.
Screening Cc1cc(S(=O)(=O)Nc2ccc(N(C)C)cc2)c(C)s1 returned JMJD2A Tudor 50µM*, Sfp PPTase inh -11%, G9a inh inconclusive, HP1b chromo inh -18% and BAZ2B inh 45µM*.
Screening O=C(Nc1ccccc1)N1CCc2ccccc2C1 returned JMJD2A Tudor -1%[11.4 µM], Sfp PPTase inh 2%, G9a inh -3%[59 µM], HP1b chromo inh -5%, BAZ2B inh 28% and L3MBTL1 inh 28%.
For COc1cc(C)ccc1OCCCCN1CC(C)OC(C)C1 (stereo unspecified) the results were JMJD2A Tudor 35µM*, Sfp PPTase inh -20%, G9a inh 8.9µM*, HP1b chromo inh inconclusive and BAZ2B inh 50µM*.
`O=C(Cn1cc(C(=O)C2CCCCC2)c2ccccc21)Nc1ccccc1Cl` gave JMJD2A Tudor -3%, G9a inh 5%[59 µM], HP1b chromo inh 26% and BAZ2B inh -1%.
O=C(OCC#CCSc1nnc(-c2cccc3ccccc23)o1)c1ccc(OC(F)F)cc1 was read as JMJD2A Tudor 17%.
Screening O=C(CN1CCN(c2ccccn2)CC1)Nc1cccc(Br)c1 returned JMJD2A Tudor -22%, Sfp PPTase inh -9%, G9a inh 45µM*, HP1b chromo inh 53% and BAZ2B inh -19%.
For CCOC(=O)CCn1c(CC(=O)OCC)nc2ccccc21 the results were JMJD2A Tudor -24%, Sfp PPTase inh -4%, G9a inh 50µM*, HP1b chromo inh 45%, BAZ2B inh inconclusive and L3MBTL1 inh 3%.
CCCCN(C)CCNC(=O)c1ccc2c(=O)n(CCc3ccccc3)c(=O)[nH]c2c1 was read as JMJD2A Tudor -11%, G9a inh -4%[59 µM], HP1b chromo inh 25% and BAZ2B inh -1%.
For O=C(CSc1ccc(-c2ccccn2)nn1)Nc1nccs1 the results were JMJD2A Tudor 2.5µM*, Sfp PPTase inh -17%, G9a inh 40%, HP1b chromo inh 16% and BAZ2B inh -9%.
`CN(C1CCS(=O)(=O)C1)S(=O)C12CC3CC(CC(C3)C1)C2` (stereo unspecified) gave JMJD2A Tudor -20%, Sfp PPTase inh -10%, G9a inh 11µM*, HP1b chromo inh 49%, BAZ2B inh -1% and L3MBTL1 inh -12%.
COc1ccc(NC(=O)CN(C)CC(=O)Nc2cccc(F)c2)cc1S(=O)(=O)N1CCCCC1 was read as JMJD2A Tudor 2.8µM* and HP1b chromo inh inconclusive.
`CCc1ccc2c(c1)c(=O)c(S(=O)(=O)c1ccc(Cl)cc1)cn2CC` gave JMJD2A Tudor -17%, G9a inh 2%[59 µM], HP1b chromo inh 21% and BAZ2B inh 56µM*.
For Cc1ccc(S(=O)(=O)Nc2nc3c(s2)C(=O)CC(C)(C)C3)cc1 the results were JMJD2A Tudor -7%, Sfp PPTase inh 11%, G9a inh 50µM*, HP1b chromo inh 27%, BAZ2B inh -37% and L3MBTL1 inh -24%.
Cc1ccc(C(=O)Cn2cncn2)cc1 was read as JMJD2A Tudor -29%, Sfp PPTase inh 21%, G9a inh 50µM*, HP1b chromo inh 4%, BAZ2B inh -24% and L3MBTL1 inh 4%.
`COc1ccccc1NC(=O)Cc1c(C(=O)O)[nH]c2ccc(Cl)cc12` gave JMJD2A Tudor -30%, G9a inh -35%[59 µM], HP1b chromo inh 7% and BAZ2B inh -9%.
Cc1ccc(C(=O)N2Cc3ccccc3CC2C(=O)O)cc1 (stereo unspecified) was read as JMJD2A Tudor inconclusive, Sfp PPTase inh 20%, G9a inh 35µM*, HP1b chromo inh 25%, BAZ2B inh -26% and L3MBTL1 inh 1%.
For O=C(N/N=C/c1cn(Cc2cccc(F)c2)c2ccccc12)c1cc(O)cc(O)c1 the results were JMJD2A Tudor 7.1µM*, Sfp PPTase inh -21%, HP1b chromo inh 11µM* and BAZ2B inh 6.3µM*.
